Laboratory results from the supplement of paper PMC6555819.

Experiments:
Experiment in all cases: PBM binding z-score (relative to random genomic background probes); higher = stronger binding; sequences stand for … in GC…GCGATTGACAGCGTAGAATGAAGG
[1] = system: FXR:RXRa (NR concentration 270 nM, RXRa partner concentration 90 nM)
Outline: (§1)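 Ligand-free nuclear receptor dimers were bound for 1 h to custom Agilent 4×180K protein-binding microarrays. Detection used antibodies against each partner (one per run). Binding z-scores rest on regression-normalized fluorescence, with random background probes as the reference.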

[2] = system: LXRa:RXRa (NR concentration 270 nM, RXRa partner concentration 90 nM)
Outline: as §1

[3] = system: LXRa homodimer (NR concentration 270 nM)
Outline: as §1

[4] = system: LXRb:RXRa (NR concentration 270 nM, RXRa partner concentration 90 nM)
Outline: as §1

[5] = system: LXRb homodimer (NR concentration 270 nM)
Outline: as §1

[6] = system: PPARa:RXRa (NR concentration 270 nM, RXRa partner concentration 90 nM)
Outline: as §1

[7] = system: PPARg:RXRa (NR concentration 180 nM, RXRa partner concentration 90 nM)
Outline: as §1

[8] = system: PPARg:RXRa 270nM:90nM, anti-RXR (NR concentration 270 nM, RXRa partner concentration 90 nM)
Outline: as §1

[9] = system: PPARg:RXRa 30nM:10nM, anti-RXR (NR concentration 30 nM, RXRa partner concentration 10 nM)
Outline: as §1

[10] = system: PPARg:RXRa 90nM:30nM, anti-RXR (NR concentration 90 nM, RXRa partner concentration 30 nM)
Outline: as §1

[11] = system: PPARg:RXRa DBDmut IVT, anti-RXR (DBD mutation: RXRa K156A/R161A, NR concentration 270 nM, RXRa partner concentration 90 nM)
Outline: as §1

[12] = system: PPARg:RXRa IVT, anti-PPARg (NR concentration 270 nM, RXRa partner concentration 90 nM)
Outline: as §1

[13] = system: PPARg DBDmut:RXRa IVT, anti-PPARg (DBD mutation: PPARg1 K132A/R137A, NR concentration 270 nM, RXRa partner concentration 90 nM)
Outline: as §1

[14] = system: PPARg DBDmut IVT, anti-PPARg (DBD mutation: PPARg1 K132A/R137A, NR concentration 270 nM)
Outline: as §1

[15] = system: PPARg homodimer (NR concentration 180 nM)
Outline: as §1

[16] = system: PXR:RXRa (NR concentration 270 nM, RXRa partner concentration 90 nM)
Outline: as §1

[17] = system: PXR homodimer (NR concentration 270 nM)
Outline: as §1

[18] = system: RARa:RXR (NR concentration 270 nM, RXRa partner concentration 90 nM)
Outline: as §1

[19] = system: RARa homodimer (NR concentration 270 nM)
Outline: as §1

[20] = system: RARb:RXRa (NR concentration 270 nM, RXRa partner concentration 90 nM)
Outline: as §1

Row | Sequence | PBM binding z-score [1] | PBM binding z-score [2] | PBM binding z-score [3] | PBM binding z-score [4] | PBM binding z-score [5] | PBM binding z-score [6] | PBM binding z-score [7] | PBM binding z-score [8] | PBM binding z-score [9] | PBM binding z-score [10] | PBM binding z-score [11] | PBM binding z-score [12] | PBM binding z-score [13] | PBM binding z-score [14] | PBM binding z-score [15] | PBM binding z-score [16] | PBM binding z-score [17] | PBM binding z-score [18] | PBM binding z-score [19] | PBM binding z-score [20]
1 | CCTAGCTGGTCAAGGTCACACACGCTATAGGTAC | 4.92 | 3.91 | 1.74 | 3.43 | 0.392 | 4.23 | 2.76 | 3.05 | 0.699 | 1.94 | 1.88 | 2.8 | 0.834 | 0.076 | 3.15 | 4.03 | 1.43 | 4.64 | 2.61 | 3.99
2 | TCATATAGGTAAATGCTCGGTGAAAGTCCGATCT | 1.09 | 0.864 | 0.318 | 0.922 | -0.121 | 1.33 | 0.611 | 2.36 | 3.97 | 3.11 | 4.09 | 1.97 | 0.975 | 0.65 | 0.847 | 0.631 | 0.54 | 0.843 | 0.605 | 0.474
3 | CCTCAAAGTTCAACTAAGGTAACGTAAAGCACGC | 6.89 | 6.33 | 4.64 | 4.52 | 2.85 | 5.12 | 3.17 | 4.09 | 1.44 | 2.86 | 0.946 | 0.996 | 1.12 | 0.201 | 4.29 | 5.71 | 4.04 | 4.47 | 3.41 | 5.33
4 | TCATATGGGTAAACAGGTGAAAGTCCGTAAGTTA | 0.13 | 0.314 | -0.0837 | 0.449 | -0.731 | 1.85 | 2.04 | 2.98 | 2.52 | 2.89 | 4.06 | 3.99 | 0.27 | 0.486 | 0.322 | 0.505 | 0.00205 | 0.571 | -0.0494 | 0.316
5 | AGTCAAAGTTCACTAGGTATCGTAAGATTCAGCT | 4.92 | 5.04 | 3.27 | 2.98 | 1.09 | 4.19 | 6.03 | 5.82 | 2.96 | 5.12 | 1.2 | 3.6 | 1.14 | 1.1 | 2.46 | 4.04 | 3.44 | 2.8 | 1.06 | 4.7
6 | AATACAGGGTTATCGTAGGCCAGAGTACGCACAG | 1.75 | 5.85 | 0.204 | 2.68 | 0.3 | 2.55 | 1.75 | 1.35 | 0.668 | 0.954 | 0.539 | 1.12 | 0.626 | 0.739 | 0.97 | 1.59 | -0.0696 | 1.79 | 0.276 | 1.3
7 | TCTCGGAGAACACGAAAGGTCAGAGCTCGACATC | 2.02 | 3.08 | 1.46 | 3 | -0.199 | 3.32 | 0.977 | 2.21 | 2.43 | 2.25 | 1.25 | 1.13 | -0.0833 | -0.197 | 1.7 | 3.39 | 0.0795 | 3.89 | 0.536 | 3.55
8 | CCTAGAAGGCCAATCTGGGTCACTCAAGGCTTGA | 1.99 | 3.1 | -0.29 | 2.04 | -0.793 | 3.72 | 2.93 | 2.57 | 0.176 | 1.97 | 3.74 | 4.78 | -0.238 | -1.07 | 1.21 | 1.86 | -0.344 | 2.12 | 0.185 | 2.4
9 | GCTGCTAGGTCAACTGATGGTCAGATAAAGCTCG | 4.47 | 3.11 | 0.48 | 2.43 | 0.348 | 3.87 | 3.29 | 3.18 | 0.958 | 2.4 | 4.95 | 4.14 | -0.121 | 0.186 | 2.79 | 1.8 | -0.238 | 3.42 | -0.022 | 4.22
10 | ACTATTAGTTGAGACGAGGGCAATCGATAGGTTG | 0.46 | 0.333 | -0.168 | 0.136 | -0.0649 | 0.253 | 0.627 | 0.107 | 0.45 | 0.23 | 0.458 | 0.2 | 0.805 | 0.52 | 0.357 | 1.46 | 0.418 | 1.25 | 0.603 | 0.918
11 | CGAACTAGGTCAGAACAGGACAGTGCAGGATGAT | 1.66 | 0.725 | -0.124 | 0.147 | -0.225 | 3.08 | 5.1 | 4.39 | 1.84 | 3.81 | 7.46 | 7.27 | 0.839 | 0.368 | 1.18 | 0.783 | 0.225 | 0.999 | 0.221 | 2.96
12 | CTCGAAAGGTCGGTTGAGGTGAATATACGGATAA | 2.5 | 2.04 | 0.0954 | 1.76 | 0.0541 | 3.15 | 0.944 | 1.6 | 0.365 | 1.15 | -0.113 | 1.11 | 0.319 | 0.349 | 0.741 | 3.62 | 0.148 | 2.94 | 0.256 | 3.27
13 | CTCGAAAGGTCGTGCTCAGGTGAGGATACCAAAC | 5.21 | 3.76 | 0.268 | 3.22 | -0.12 | 4.86 | 2.79 | 4.04 | 0.853 | 2.43 | 0.783 | 1.73 | -0.368 | 0.176 | 1.74 | 3.15 | 0.182 | 3.92 | 0.325 | 3.94
14 | CGTCCATGGTCAGAGAGGTCAGTGAATGCCGAGT | 1.59 | 1.68 | 0.897 | 1.84 | -0.375 | 2.51 | 0.301 | 0.981 | -0.535 | 0.219 | 0.536 | 0.857 | -0.938 | -0.643 | 1.93 | 3.11 | 1.73 | 2.87 | 0.23 | 3.52
